# From PubChem BioAssay (NCATS)
# Inconclusive results are not listed. A number with no mark means an inactive call. Active and inactive are the calls of the source. Calls come from the whole dose curve; as a rule, active = well fitted inhibition curve with a large enough effect; inconclusive = small, poorly fitted or top-dose-only effect; inactive = flat fitted curve, though single readings scatter.
# Target: Glutathione peroxidase 1 (Homo sapiens) (UniProt P07203)
# Assay: Primary qHTS Assay for Inhibitors of Recombinant Selenoprotein Glutathione Peroxidase 1 (GPX1) (AID 1845191); note: nearly all actives have a fitted effect of over 65% in size
# Settings: recombinant GPX1, GR-coupled NADPH fluorescence, 15 min; series mostly up to 48.8 µM; activity, negative = inhibition: at the top concentration
# In short: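 GPX1 10 nM, GR 100 nM, GSH 1 mM, NADPH 0.5 mM, CHP 0.5 mM (final). 30-min cpd preincubation, RT. Ex340/Em450 read t=0, t=15 min.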
# % is set by controls: 0 for no effect and ±100 for the full control effect.
# Chain of Glutathione peroxidase 1 (Homo sapiens) (P07203 whole entry, looked up): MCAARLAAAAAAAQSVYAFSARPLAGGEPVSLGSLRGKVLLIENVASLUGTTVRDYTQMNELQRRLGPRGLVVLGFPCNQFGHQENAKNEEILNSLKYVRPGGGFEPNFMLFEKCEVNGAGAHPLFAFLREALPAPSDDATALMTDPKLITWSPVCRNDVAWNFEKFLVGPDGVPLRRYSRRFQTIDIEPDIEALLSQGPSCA
SMILES,outcome,"activity, negative = inhibition"
C=C1C(OC(C)=O)C(=O)C2C(C)(C)C(OC(C)=O)CCC2(C)C1CC(OC(C)=O)/C(C)=C/COC(C)=O (stereo not given),inactive [at 27.7 µM],–
C=CC(C)(C)O[C@@H]1O[C@H](CO[C@@H]2OC[C@](O)(CO)[C@H]2O)[C@@H](O)[C@H](O)[C@H]1O,–,4.93% [at 27.7 µM]
COC(=O)C1C(c2ccc(O)cc2)C(C(=O)OC)C1c1ccc(O)cc1 (stereo not given),–,-9.85% [at 27.7 µM]
OC[C@H]1O[C@@H](Oc2cc(O)cc(-c3cc4ccc(O)cc4o3)c2)[C@H](O)[C@@H](O)[C@@H]1O,–,-16.8% [at 27.7 µM]
O=C(CCCCc1ccc2ccccc2c1)C(F)(F)F,inactive [at 98.3 µM],–
COC1=Cc2c(nc3n(c2=O)C(C)C(=O)NC3(O)C(C)C)OC=C1 (stereo not given),inactive [at 27.7 µM],–
C/C=C(\C)C(=O)O[C@@H](C)[C@H]1CC[C@]2(O)C3CCC4C[C@@H](OC5CC(OC)C(OC6CC(OC)C(OC7CC(OC)C(OC8OC(C)C(OC9OC(CO)C(O)C(O)C9O)C(OC)C8O)C(C)O7)C(C)O6)C(C)O5)CC[C@]4(C)C3[C@H](O)[C@@H](O)[C@]12C (stereo not given in full),inactive [at 9.52 µM],–
COc1cc(O[C@@H]2O[C@H](CO)[C@@H](O)[C@H](O)[C@H]2O)c(CCC(=O)OC[C@H]2O[C@@H](Oc3cc(OC)c(C4OC(=O)C(C)(O)C4O)cc3CCC(=O)O)[C@H](O)[C@@H](O)[C@@H]2O)cc1C1OC(=O)C(C)(O)C1O (stereo not given in full),–,3.3% [at 15.3 µM]
COc1c(OC2OC(CO)C(O)C(O)C2O)ccc(O)c1C(=O)OCc1ccccc1O[C@@H]1O[C@H](CO)[C@@H](O)[C@H](O)[C@H]1O (stereo not given in full),inactive [at 15.3 µM],–
CC1=C2C=C(CO)C(CO)CCC2(C)CCC1=O (stereo not given),–,0.493%
C=C1CCC2C(C)(CO[C@@H]3O[C@H](CO)[C@@H](O)[C@H](O)[C@H]3O)C(O)CCC2(C)C1C(=O)CC1=CCOC1=O (stereo not given in full),–,-3.3% [at 27.7 µM]
Clc1ccc2c(c1)C1=NCCN1c1c(-c3noc(C4CC4)n3)ncn1-2,inactive,–
COc1cc(/C=C/C(=O)OC(C)(C)C(OC2OC(CO)C(O)C(O)C2O)C(=O)OCc2ccc(OC3OC(CO)C(O)C(O)C3O)cc2)ccc1O (stereo not given),inactive [at 15.3 µM],–
CC(C)=CCC/C(C)=C/CC/C(C)=C/CC[C@]1(C)CCc2cc(O)cc(C)c2O1,inactive [at 27.7 µM],–
CC1=C2C(=O)C=C(CO)[C@@H]2[C@H]2OC(=O)[C@H](C)[C@@H]2[C@@H](O)C1,–,-9.08%
CC1(C)CCC(C)(C)c2cc([C@@H](O)C(=O)Nc3ccc(C(=O)O)cc3F)ccc21,inactive,–
O=C1C[C@@H](c2ccc(O)cc2)Oc2cc(O)ccc21,–,2.31%
COc1ccccc1CC(C(=O)O)N(C)C(=O)c1ccccc1 (stereo not given),–,-11.9% [at 27.7 µM]
C[C@@H]1CC[C@]2(C(=O)O)CC[C@]3(C)C(=CCC4[C@]5(C)C(CC[C@]43C)C(C)(C)[C@@H](O)[C@H](O)[C@@H]5O)C2[C@]1(C)O (stereo not given in full),inactive [at 27.7 µM],–
C=C[C@H]1[C@H](O[C@@H]2O[C@H](CO)[C@@H](O)[C@H](O)[C@H]2O)OC=C2C(=O)OCC[C@]21O,inactive [at 27.7 µM],–
C[C@@H]1O[C@@H](O[C@H]2[C@H](O[C@H]3[C@H](O[C@H]4CC[C@@]5(C=O)C(CC[C@]6(C)C5CC=C5C7CC(C)(C)C[C@@H](O)[C@]7(C)CC[C@]56C)C4(C)C)O[C@H](C(=O)O)[C@@H](O)[C@@H]3O)OC[C@@H](O)[C@@H]2O)[C@H](O)[C@H](O)[C@H]1O (stereo not given in full),–,-19.6% [at 15.3 µM]
CC1(C)CC[C@]2(C(=O)O)CC[C@]3(C)C(=CCC4[C@@]5(C)CCC(O[C@@H]6OC[C@H](O)[C@H](O)[C@H]6O[C@@H]6O[C@H](CO)[C@@H](O)[C@H](O)[C@H]6O)[C@@](C)(CO)C5CC[C@]43C)[C@@H]2C1 (stereo not given in full),–,-12.2% [at 15.3 µM]
C=CC(C)(O)CC/C=C(\C)C(=O)OCC1OC(OC2CCC3(C)C(CCC4(C)C3CC=C3C5CC(C)(C)C(O)CC5(C(=O)O)CCC34C)C2(C)C)C(O)C(OC2OC(CO)C(O)C(OC3OC(CO)C(O)C(OC4OC(COC5OC(CO)C(O)C(O)C5O)C(O)C(O)C4O)C3O)C2O)C1O (stereo not given),inactive [at 9.52 µM],–
CNC(=O)[C@H]1O[C@@H](n2cnc3c(NCc4ccc(N)c(I)c4)ncnc32)[C@H](O)[C@@H]1O,–,3.67% [at 9.52 µM]
CC1(CO)CC2C(O)C(=O)C3(CO)CC3(C)C2C1 (stereo not given),–,-8.49%
